Experimental findings from PubChem BioAssay (EPA / NIEHS) are described below.

Each structure is given as a SMILES string. Several values for one entry are separate records, joined by “and”; a condition that tells them apart may be missing. Equal values may be shown once. Records with an inconclusive call do not appear. Some compounds were tested as several samples or in several runs, with calls that do not always agree. Activity calls are given as the source filed them. Rule for the calls, unless noted: active = hit-call score of the fitted dose curve at least 0.9, where 1 is the maximum; inactive = score below 0.9.

One may read the AC50 as the concentration giving half of the maximal activity seen.

Read-out in test [1]: Interleukin-8 (IL8), CXCL8 (gene 3576)
The test can be described thus: BSK_3C_IL8: BioMAP Diversity Plus: 3C Assay for Interleukin-8 (IL8) Biomarker Activity (AID 2283020). The conditions noted are these: primary human endothelial cells (HUVEC); actives raise or lower the signal. An outline of the steps:
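Primary human umbilical vein endothelial cells were dosed for 24 h. IL-8 was quantified by ELISA and fitted bidirectionally against DMSO. Cytotoxicity was assessed in parallel cultures by SRB staining at 560 nm.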

Read-out in test [2]: Monokine induced gamma interferon (MIG), CXCL9 (gene 4283)
Description: BSK_3C_MIG: BioMAP Diversity Plus: 3C Assay for Monokine induced gamma interferon (MIG) Biomarker Activity (AID 2283021).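 For AC50: MIG protein level measured by immunoassay in the treated endothelial cultures.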 The conditions noted are these: primary human endothelial cells (HUVEC); actives raise or lower the signal. The procedure, abridged:
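HUVEC primary endothelial cultures dosed with chemical; MIG quantified by ELISA at 24 h. Data fitted bidirectionally against DMSO control, with parallel SRB total-protein staining for cytotoxicity.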

Test [3] concerns the target human Vitamin D Receptor (VDR), VDR (gene 7421) (UniProt P11473). Description: ATG_VDR_TRANS: Attagene TRANS-FACTORIAL HepG2 Assay for human Vitamin D Receptor (VDR) (AID 2283022; active = hit-call score of the fitted dose curve at least 0.9, where 1 is the maximum). The procedure, abridged:
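HepG2 cells were transiently transfected with GAL4-UAS reporter units and a chimeric VDR-Gal4 construct, then dosed for 24 hours. Reporter mRNA was quantified by RT-PCR, fluorescent labeling, HpaI digestion and capillary electrophoresis; gain of signal analysed vs DMSO.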

Read-out in test [4]: Matrix Metallopeptidase 1 (MMP1), MMP1 (gene 4312)
The test can be described thus: BSK_BE3C_MMP1: BioMAP Diversity Plus: BE3C Assay for Matrix Metallopeptidase 1 (MMP1) Biomarker Activity (AID 2283024). The settings on record: primary human bronchial epithelial cells; actives raise or lower the signal. An outline of the steps:
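Human primary bronchial epithelial cells (BE3C system) dosed for 24 h; MMP-1 quantified by ELISA. Bidirectional fit against DMSO; cytotoxicity tracked in parallel cultures by SRB total-protein staining.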

A short description of test [5]: BSK_3C_Vis: BioMAP Diversity Plus: 3C Assay for Morphology Visualization (AID 2283025).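 For AC50: light microscopy image of cell morphology used as background control.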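 Note: fitted both ways so gain or loss versus DMSO counts.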 The conditions noted are these: primary human endothelial cells (HUVEC). An outline of the steps: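 Human umbilical vein endothelial cell morphology was inspected by light microscopy 24 h after chemical dosing; scored bidirectionally relative to DMSO.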
Read-out in test [6]: Pselectin, SELP (gene 6403)
The test can be described thus: BSK_4H_Pselectin: BioMAP Diversity Plus: 4H Assay for Pselectin Biomarker Activity (AID 2283026). The settings on record: primary human endothelial cells (HUVEC); actives raise or lower the signal. An outline of the steps:
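Primary human umbilical vein endothelial cells were treated 24 h, and cell-surface P-selectin was then quantified by ELISA. Bidirectional fit versus DMSO; cytotoxicity checked in parallel cultures by SRB total-protein staining.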

Test [7] can be described thus: BSK_4H_SRB: Viability Assessment in the BioMAP Diversity Plus: 4H Assay (AID 2283027).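 For AC50: curves fitted both ways versus DMSO so AC50 may be loss or gain.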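 Note: cells exposed to compound for 24 h before staining.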 The conditions noted are these: primary human endothelial cells (HUVEC). The procedure, abridged: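 Human umbilical vein endothelial cells were dosed with chemical and, after 24 h, fixed with 10% TCA, stained with 0.1% sulforhodamine B, and read at 560 nm to give total protein as a cytotoxicity measure. Bidirectional fitting relative to DMSO control.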

A short description of test [8]: BSK_BE3C_SRB: Viability Assessment in the BioMAP Diversity Plus: BE3C Assay (AID 2283028). The conditions noted are these: primary human bronchial epithelial cells. An outline of the steps:
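Human bronchial epithelial primary cells in confluent culture, 24 h after chemical dosing; total protein by 0.1% SRB staining after 10% TCA fixation, read at 560 nm. Bidirectional fitting versus DMSO baseline.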

Read-out in test [9]: Thrombomodulin, THBD (gene 7056)
Description: BSK_3C_Thrombomodulin: BioMAP Diversity Plus: 3C Assay for Thrombomodulin Biomarker Activity (AID 2283029). The settings on record: primary human endothelial cells (HUVEC); actives raise or lower the signal. An outline of the steps: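 Human umbilical vein endothelial cells were exposed to chemicals for 24 h; cell-surface thrombomodulin quantified by ELISA, with bidirectional fitting against DMSO baseline.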

Test [10] in a line: BSK_3C_SRB: Viability Assessment in the BioMAP Diversity Plus: 3C Assay (AID 2283023).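 Note: fitted both ways against DMSO so a hit may be signal rise or drop.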 The conditions noted are these: primary human endothelial cells (HUVEC). An outline of the steps: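 Human umbilical vein endothelial cells in the 3C system, treated 24 h. Total protein measured by 0.1% sulforhodamine B staining after 10% TCA fixation, read at 560 nm; bidirectional fit versus DMSO.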

human Vitamin D Receptor (VDR), VDR (gene 7421), sequence (P11473 whole entry, looked up, the tested form may be a part): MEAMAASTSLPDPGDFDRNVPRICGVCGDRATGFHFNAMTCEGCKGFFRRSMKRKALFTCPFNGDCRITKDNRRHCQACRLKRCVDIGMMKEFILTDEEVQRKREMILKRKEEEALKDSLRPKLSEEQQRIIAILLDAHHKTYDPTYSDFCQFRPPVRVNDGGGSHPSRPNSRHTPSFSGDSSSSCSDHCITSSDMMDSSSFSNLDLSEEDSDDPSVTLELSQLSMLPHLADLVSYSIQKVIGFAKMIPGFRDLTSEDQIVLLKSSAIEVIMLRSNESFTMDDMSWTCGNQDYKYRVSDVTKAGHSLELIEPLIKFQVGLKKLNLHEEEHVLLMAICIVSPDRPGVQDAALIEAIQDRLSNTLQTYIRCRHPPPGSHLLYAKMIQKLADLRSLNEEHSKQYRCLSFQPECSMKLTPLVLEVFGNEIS

As for `Cc1ccc([N+](=O)[O-])cc1N`, the outcome in test [1], in test [2], in [3], in test [4], in [5] and in test [6] was inactive. In addition, the outcome in [7], in [8] and in test [9] was inactive.

For the compound `CCCCCCCCCCCC(C)=O`, the AC50 in test [1] is 28.6 µM (active); in test [2], 35 µM (active); in test [4], 0.016 µM (active); in test [5] it was 37.8 µM (active); in [6] it was 28.1 µM (active); in test [7], 33.9 µM (active). Also, the compound was classed as inactive in [3], in [8] and in test [9].

As to `CCCCCCCCC(CO)CCCCCC` (stereo not drawn), the outcome in test [1], in [2], in test [3], in [4], in [5] and in test [6] was inactive. Further, the outcome in test [7], in test [8] and in test [9] was inactive.

With `COC(OC)(C(=O)c1ccccc1)c1ccccc1`, in [1], the half-maximal activity concentration (AC50) is 0.016 µM (active). Also, the result in [2], in test [3], in test [4], in [5], in test [6] and in test [7] was inactive. Further, the outcome in test [8] and in test [9] was inactive.

Consider `CCNc1nc(NC(C)(C)C)nc(OC)n1`, for which the outcome in test [1], in [2], in [3], in test [4], in [5] and in [6] was inactive. Further, the result in [7], in test [8] and in test [9] was inactive.

Regarding `CCCCCCOC(=O)CCCCC(=O)OCCCCCC`, the outcome in test [1], in test [2], in test [3], in test [10], in [4] and in test [5] was inactive. The outcome in [6], in [7], in test [8] and in test [9] was inactive.

As for `CC1(C)CC(O)CC(C)(C)N1[O]`, the outcome in test [1], in test [2], in test [3], in test [4], in [5] and in test [6] was inactive. Besides, the outcome in [7], in [8] and in [9] was inactive.

On to `Oc1ccccc1Cc1ccccc1O`, for which the result in [1], in test [2], in [3], in [10], in [4] and in [6] was inactive. Moreover, the result in test [7], in [8] and in test [9] was inactive. In addition, in test [9], the AC50 is 11.7 µM (active).

Consider `Oc1ccc(/C=C/c2cc(O)cc(O)c2)cc1`, for which the outcome in test [1], in test [2], in test [3], in test [10], in test [4] and in [6] was inactive. Moreover, the outcome in test [8] and in [9] was inactive. For the same compound, the AC50 in [5] and in test [7] was 20 µM (active) throughout.

In the case of `C1CNCCN1`, the result in [1], in [2], in test [10], in test [4], in [5] and in [6] was inactive. Further, the outcome in test [7], in [8] and in test [9] was inactive.

With `CC(C)[N+](C)(CCOC(=O)C1c2ccccc2Oc2ccccc21)C(C)C`, the result in test [1], in [2], in test [3], in [4], in test [5] and in [6] was inactive. In addition, the outcome in [7], in test [8] and in [9] was inactive.

For `C=CC(=O)NCOCCCC`, the outcome in test [1], in test [2], in test [3], in test [4], in test [5] and in [6] was inactive. The result in test [7], in test [8] and in [9] was inactive.

Regarding `CC(CCC(=O)O)(c1ccc(O)cc1)c1ccc(O)cc1`, the outcome in test [1], in test [2], in [3], in test [4], in test [6] and in test [7] was inactive. Also, the outcome in [8] and in test [9] was inactive.

For the compound `C=C(C)C(=O)OCCCCCCCCCCCC`, the outcome in test [1], in test [2], in [3], in [10], in test [4] and in test [5] was inactive. Moreover, the result in [6], in [7], in test [8] and in test [9] was inactive.

`CC/C=C\CCOC(=O)c1ccccc1O`: the AC50 in test [1] was 34.7 µM (active); in [10], 29.9 µM (active); in [5] it was 37.1 µM (active); in test [6] it was 12.4 µM (active); in test [7] it was 14.2 µM (active). Further, the outcome in test [2], in [3], in test [4], in test [8] and in [9] was inactive.

In the case of `CCCCCC1=CCCC1=O`, the outcome in test [1], in test [2], in test [3], in [10], in test [5] and in test [6] was inactive. Also, the outcome in [7], in test [8] and in test [9] was inactive. Moreover, the AC50 in [4] is 0.016 µM (active).

Take `CCCCC1C(=O)N(c2ccccc2)N(c2ccccc2)C1=O`: the result in test [1], in [2], in [3], in [4], in [6] and in test [7] was inactive. Besides, the result in test [8] and in test [9] was inactive. In addition, the AC50 in test [5] was 37.5 µM (active).

Turning to `Clc1cc(Cl)c(Cl)c(Cl)c1Cl`, the outcome in test [1], in [2], in [3], in test [4], in test [5] and in test [7] was inactive. Besides, the outcome in [8] and in test [9] was inactive. Moreover, in test [6], the half-maximal activity concentration (AC50) is 34.7 µM (active).

`C=CC(=O)OCC(C)OCC(C)OCC(C)OC(=O)C=C` (stereo not drawn): the AC50 in test [1] is 20 µM (active); in test [2] it was 35.5 µM (active); in [5] it was 16 µM (active); in test [6], 13.2 µM (active); in test [7] it was 12.1 µM (active). Besides, the outcome in test [3], in test [4], in [8] and in [9] was inactive.

For the compound `C=CC(=O)OCCCCCCCC(C)C`, the result in [1], in test [2], in [3], in [4], in [5] and in test [6] was inactive. The outcome in test [7] and in test [8] was inactive. Also, the half-maximal activity concentration (AC50) in test [9] is 6.25 µM (active).

For `CC(Cl)COP(=O)(OCC(C)Cl)OCC(C)Cl` (stereo not drawn), the result in [1], in test [2], in [3], in test [4], in test [5] and in test [6] was inactive. Also, the result in test [7], in test [8] and in [9] was inactive.

On to `COc1ccc(C(=O)/C(Br)=C\C(=O)O)cc1`, for which the AC50 in test [1] was 20 µM (active) and 25.9 µM (active); in test [2], 35.3 µM (active) and 34.3 µM (active); in test [5], 37.4 µM (active) and 37.5 µM (active); in test [6], 6.04 µM (active) and 16.3 µM (active); in test [7] it was 20 µM (active) and 17.1 µM (active); in [9] it was 34.9 µM (active) and 35.4 µM (active). The compound was called inactive in [3], in test [4] and in test [8].

As to `C=CC(=O)NC(C)(C)C`, the outcome in test [1], in [2], in test [3], in [10], in test [4] and in [5] was inactive. Moreover, the outcome in test [6], in test [7], in [8] and in test [9] was inactive.
